Records with an inconclusive call do not appear. The source made the active and inactive calls. Unless noted, calls come from the whole dose curve; as a rule, active = well fitted curve in the direction sought with a large enough effect; inconclusive = small, poorly fitted or top-dose-only effect, or another doubt; inactive = no such curve, though single readings can be large; an effect the other way counts as inactive or inconclusive.
Columns and labels:
[1] = AP1 Signaling Pathway (AID 357; active = well fitted curve in either direction with a large enough effect, not every such curve was filed as active;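 note: ME-180 reporter cells stimulated with EGF at its EC50 level; % is set by controls: 0 for no effect and ±100 for the full control effect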); settings: ME-180 AP-1-bla reporter, EGF-induced, beta-lactamase ratio, 5 h
How it was run: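 A ratiometric CCF4 readout (405 nm excitation; 460 and 530 nm emission) quantified AP-1-driven beta-lactamase in ME-180 cells after 5 h with compound and EC50 EGF; AC50 values were derived for activators and inhibitors.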

[2] = Stat Signaling Pathway (AID 446; active = well fitted curve in either direction with a large enough effect, not every such curve was filed as active;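 note: ME-180 cervical cancer cells given 40 pM IL-6 alongside compound; SIE-controlled beta-lactamase reporter measured as 460/530 nm FRET emission ratio; % is set by controls: 0 for no effect and ±100 for the full control effect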); settings: ME-180 (cervical carcinoma) SIE beta-lactamase reporter, IL-6 stimulated, 5 h
How it was run: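 Normalization used AC90 stimulation (300 pM IL-6) and AC90 inhibition (125 nM pan-JAK inhibitor at 40 pM IL-6). The underlying signal is SIE-driven beta-lactamase in ME-180 cells after 5 h IL-6 exposure with compound.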

[3] = biological target: Glucocorticoid receptor (Homo sapiens) (UniProt P04150); test: GR-GFP Redistribution (AID 450;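 active = compounds whose dose series gives a full or clear partial fitted curve of increased nuclear translocation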; note: potency is the fitted concentration of half-maximal effect); settings: U2OS GR-GFP nuclear translocation, laser cytometry, 2 h
Chain of Glucocorticoid receptor (Homo sapiens) (P04150 whole entry, looked up, the tested form may be a part): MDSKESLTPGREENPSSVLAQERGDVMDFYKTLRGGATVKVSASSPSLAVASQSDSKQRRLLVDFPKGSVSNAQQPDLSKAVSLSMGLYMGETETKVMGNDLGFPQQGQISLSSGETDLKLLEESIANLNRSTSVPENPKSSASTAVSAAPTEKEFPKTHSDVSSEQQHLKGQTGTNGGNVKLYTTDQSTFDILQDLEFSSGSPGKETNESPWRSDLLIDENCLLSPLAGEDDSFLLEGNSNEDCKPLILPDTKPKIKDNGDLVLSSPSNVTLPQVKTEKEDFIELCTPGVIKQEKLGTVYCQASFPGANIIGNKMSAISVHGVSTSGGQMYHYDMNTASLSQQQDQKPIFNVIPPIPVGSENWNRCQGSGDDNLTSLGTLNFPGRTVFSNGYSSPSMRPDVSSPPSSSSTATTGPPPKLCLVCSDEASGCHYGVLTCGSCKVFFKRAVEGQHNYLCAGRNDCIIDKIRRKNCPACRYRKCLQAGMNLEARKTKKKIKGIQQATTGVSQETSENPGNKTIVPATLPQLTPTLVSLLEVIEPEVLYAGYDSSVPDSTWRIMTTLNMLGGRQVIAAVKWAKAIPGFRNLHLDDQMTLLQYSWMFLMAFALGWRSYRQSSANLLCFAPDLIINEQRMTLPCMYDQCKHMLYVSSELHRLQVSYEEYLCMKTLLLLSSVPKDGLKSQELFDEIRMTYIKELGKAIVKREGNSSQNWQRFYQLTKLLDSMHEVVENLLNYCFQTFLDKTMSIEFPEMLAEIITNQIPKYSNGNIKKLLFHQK

[4] = test system: Zika virus NS2B-NS3 protease; test: Primary screen GU AMC qHTS for Zika virus inhibitors (AID 1347154); settings: Zika NS2B-NS3 unlinked protease, AMC fluorogenic substrate; series mostly up to 54.1 µM;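 note: 0% = no-inhibitor control and -100% = no-enzyme control; nearly all actives have a fitted effect of over 70% in size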
How it was run: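 Fluorogenic AMC-substrate cleavage by noncovalent NS2B-NS3 protease complex (25 nM, pH 8.0 Tris buffer with Tween 20) followed for 15 minutes at room temperature (~20% conversion). Percent inhibition from ex340/em450 signal change, fitted by 4-parameter Hill equation.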

[5] = Primary qHTS for small molecule stabilizers of the endoplasmic reticulum resident proteome: Secreted ER Calcium Modulated Protein (SERCaMP) assay (AID 1508630); settings: SH-SY5Y GLuc-SERCaMP (Gaussia luciferase released on ER calcium loss) secretion, thapsigargin, luminescence; series mostly up to 38.4 µM; note: % is set by controls: 0 for no effect and ±100 for the full control effect
How it was run: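 The SH-SY5Y reporter protocol was run at 3 concentrations up to 38.3 uM (primary) or 11 concentrations (follow-up): 16 h compound, 100 nM thapsigargin for 4 h, then extracellular luciferase luminescence.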

[6] = NFAT Signaling Pathway (AID 444; active = well fitted curve in either direction with a large enough effect, not every such curve was filed as active;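 note: carbachol stimulus at about its EC50 of 1 µM final; % is set by controls: 0 for no effect and ±100 for the full control effect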); settings: Jurkat NFAT-bla M1, carbachol, beta-lactamase ratio, 5 h
How it was run: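 Read-out: CCF4 FRET ratio (460 nm/530 nm) after 1 h RT dye loading, used for %activity and AC50 from titration series. Cells: Jurkat NFAT-β-lactamase/M1 line, treated with compound plus 1 uM carbachol for 5 h, 37 °C.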

[7] = biological target: Cytochrome P450 1A2 (Homo sapiens) (UniProt P05177); test: p450-cyp1a2 (AID 410; calls by dose curve; note: potency is the fitted concentration of half-maximal effect;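 for activity change, negative = inhibition: -100% = full effect of reference inhibitor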); settings: recombinant CYP1A2, luciferin-ME demethylation, luminescence; series mostly up to 57 µM
Chain of Cytochrome P450 1A2 (Homo sapiens) (P05177 whole entry, looked up): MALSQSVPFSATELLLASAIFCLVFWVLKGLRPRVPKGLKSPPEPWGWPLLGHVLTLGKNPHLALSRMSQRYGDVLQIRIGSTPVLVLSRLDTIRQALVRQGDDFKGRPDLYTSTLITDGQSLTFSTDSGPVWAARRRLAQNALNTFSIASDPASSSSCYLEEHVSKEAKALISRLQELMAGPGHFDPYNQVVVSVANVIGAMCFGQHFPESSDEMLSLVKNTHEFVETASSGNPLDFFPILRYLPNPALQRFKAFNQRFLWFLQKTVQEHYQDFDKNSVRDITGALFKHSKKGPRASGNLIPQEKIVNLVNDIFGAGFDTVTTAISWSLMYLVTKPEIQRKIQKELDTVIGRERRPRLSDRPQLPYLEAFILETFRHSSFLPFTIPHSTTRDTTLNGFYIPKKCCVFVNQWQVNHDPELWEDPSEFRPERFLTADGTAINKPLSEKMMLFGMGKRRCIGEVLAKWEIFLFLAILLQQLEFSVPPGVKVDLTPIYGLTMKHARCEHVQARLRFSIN
How it was run: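 Luminescent demethylation readout: Luciferin-ME (100uM, equal to Km) turned over by 20nM CYP1A2 for 60 min at room temperature after NADPH regeneration addition, following 10 min compound preincubation. Normalization used 57 uM furafylline as full inhibition.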

[8] = biological target: Glucocorticoid receptor (Homo sapiens) (UniProt P04150); test: GR-EFC Redistribution (AID 451; calls by dose curve; note: potency is the fitted concentration of half-maximal effect); settings: CHO-K1 GR-EFC translocation, beta-gal luminescence, 2 h
How it was run: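 Translocation of GR-ED fusion to nuclear EA restores b-gal, read by luminescence after 1 h room-temperature detection. Engineered CHO-K1 biosensor cells, 1,000/well, exposed 2 h at 37 C to titrations up to 46 uM final.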

[9] = biological target: Mitogen-activated protein kinase 10 (Mus musculus) (UniProt Q61831); test: JNK3 AlphaScreen Assay (AID 530; active = well fitted curve in either direction with a large enough effect, not every such curve was filed as active); settings: JNK3 lysate, c-Jun phosphorylation; series mostly up to 57.1 µM
How it was run: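 qHTS titrations with 15 min compound pre-incubation before adding ATP (10 uM final). Read-out: AlphaScreen of Ser73-phosphorylated biotin-GST-cJun using HepG2 lysate JNK3 activated by IL-1β and TNFα.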

[10] = biological target: Ubiquitin carboxyl-terminal hydrolase 1 (Homo sapiens) (UniProt O94782); test: Inhibitors of USP1/UAF1: Pilot qHTS (AID 504865); settings: purified USP1/UAF1, Ub-rhodamine cleavage fluorescence; series mostly up to 114 µM;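 note: rhodamine fluorescence freed from ubiquitin-rhodamine substrate followed over time; top concentration of the series differs between compounds; % is set by controls: 0 for no effect and ±100 for the full control effect; nearly all actives have a fitted effect of over 35% in size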
Chain of Ubiquitin carboxyl-terminal hydrolase 1 (Homo sapiens) (O94782 whole entry, looked up): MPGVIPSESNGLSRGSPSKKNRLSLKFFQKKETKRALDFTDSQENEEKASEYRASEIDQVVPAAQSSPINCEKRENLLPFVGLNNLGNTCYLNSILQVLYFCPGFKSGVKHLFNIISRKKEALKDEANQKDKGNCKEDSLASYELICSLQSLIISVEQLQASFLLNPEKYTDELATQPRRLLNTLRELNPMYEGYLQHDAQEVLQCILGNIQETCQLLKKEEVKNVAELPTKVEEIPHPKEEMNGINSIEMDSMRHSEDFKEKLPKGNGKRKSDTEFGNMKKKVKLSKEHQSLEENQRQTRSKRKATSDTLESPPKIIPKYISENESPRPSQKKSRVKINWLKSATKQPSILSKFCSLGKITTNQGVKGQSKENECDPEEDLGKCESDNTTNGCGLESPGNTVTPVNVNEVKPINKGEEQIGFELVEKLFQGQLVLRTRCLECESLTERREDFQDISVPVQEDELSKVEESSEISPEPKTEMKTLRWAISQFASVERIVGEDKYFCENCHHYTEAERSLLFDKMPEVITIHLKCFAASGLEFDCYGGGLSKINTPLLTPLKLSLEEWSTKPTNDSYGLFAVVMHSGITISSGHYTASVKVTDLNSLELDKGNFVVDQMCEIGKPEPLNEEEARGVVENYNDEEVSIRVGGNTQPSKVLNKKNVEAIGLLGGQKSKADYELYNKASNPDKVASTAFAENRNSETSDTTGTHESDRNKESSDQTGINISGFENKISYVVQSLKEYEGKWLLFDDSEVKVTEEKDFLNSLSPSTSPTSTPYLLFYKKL
How it was run: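 Deubiquitinase activity followed as kinetic rhodamine fluorescence release from 150 nM Ub-Rho. 1 nM USP1/UAF1 with compound, after 15 min room-temperature preincubation, in HEPES pH 7.8 buffer containing TCEP, EDTA, BSA and Tween-20.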

[11] = biological target: DNA dC->dU-editing enzyme APOBEC-3G (Homo sapiens) (UniProt Q9HC16); test: qHTS for inhibitors of Vif-A3G interactions: Validation (AID 588379); settings: Vif-A3G protein interaction assay; series mostly up to 46.1 µM; note: 0% is about no effect
Chain of DNA dC->dU-editing enzyme APOBEC-3G (Homo sapiens) (Q9HC16 whole entry, looked up): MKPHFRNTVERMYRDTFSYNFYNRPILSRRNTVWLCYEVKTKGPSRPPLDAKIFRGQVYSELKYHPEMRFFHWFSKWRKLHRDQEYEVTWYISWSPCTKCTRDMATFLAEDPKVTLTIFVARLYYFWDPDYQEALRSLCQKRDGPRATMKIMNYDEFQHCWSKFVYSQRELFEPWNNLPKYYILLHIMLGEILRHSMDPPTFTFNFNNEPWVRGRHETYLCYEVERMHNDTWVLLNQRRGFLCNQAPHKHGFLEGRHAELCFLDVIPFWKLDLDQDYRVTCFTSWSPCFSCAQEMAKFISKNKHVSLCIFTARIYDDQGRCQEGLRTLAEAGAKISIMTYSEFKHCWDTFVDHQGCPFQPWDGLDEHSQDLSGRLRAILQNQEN
How it was run: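 Yellow fluorescence (Ex 488, Em 500-530) of Vif-coexpressing HeLa A3G-eYFP cells, scanned by Acumen cytometer, reports blocked A3G degradation. Cells plated at 700/well overnight at 37 deg C before compound addition, then a further overnight compound incubation at 37 deg C.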

[12] = biological target: 3',5'-cyclic-AMP phosphodiesterase 4B (Homo sapiens) (UniProt Q07343); test: qHTS Assay for Inhibitors of PDE-IV (AID 607; active = well fitted activation curve with a large enough effect in the main read-out, with a control signal flat, not every such curve was filed as active; note: % of control where 0% means no effect); settings: HEK293 ACTOne CNG channel cells, membrane potential fluorescence; series mostly up to 22.9 µM
Chain of 3',5'-cyclic-AMP phosphodiesterase 4B (Homo sapiens) (Q07343 whole entry, looked up): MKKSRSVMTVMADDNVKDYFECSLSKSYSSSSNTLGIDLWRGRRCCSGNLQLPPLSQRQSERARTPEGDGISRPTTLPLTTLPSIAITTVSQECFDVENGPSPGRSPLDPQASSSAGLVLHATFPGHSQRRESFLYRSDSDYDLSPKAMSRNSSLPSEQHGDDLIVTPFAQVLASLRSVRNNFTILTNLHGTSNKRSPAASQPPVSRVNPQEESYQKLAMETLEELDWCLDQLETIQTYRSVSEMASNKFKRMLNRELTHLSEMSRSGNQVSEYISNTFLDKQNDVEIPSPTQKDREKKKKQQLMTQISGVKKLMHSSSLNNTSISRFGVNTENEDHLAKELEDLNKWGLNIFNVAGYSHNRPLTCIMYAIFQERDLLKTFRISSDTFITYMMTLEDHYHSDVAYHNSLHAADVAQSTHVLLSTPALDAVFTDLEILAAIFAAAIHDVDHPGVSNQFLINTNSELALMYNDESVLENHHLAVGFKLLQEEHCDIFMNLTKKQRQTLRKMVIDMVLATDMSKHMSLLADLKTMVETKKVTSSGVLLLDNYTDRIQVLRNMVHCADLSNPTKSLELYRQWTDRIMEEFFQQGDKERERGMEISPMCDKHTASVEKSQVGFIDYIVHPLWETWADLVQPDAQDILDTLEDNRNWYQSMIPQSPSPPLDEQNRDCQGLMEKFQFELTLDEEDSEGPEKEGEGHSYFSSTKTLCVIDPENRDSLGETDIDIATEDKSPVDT
How it was run: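 HEK293 ACTOne cells with CNG channel (1000/well), endogenous PDE4; membrane potential dye, compounds up to 22.9 uM final. Fluorescence Ex 535/Em 590; RO 20-1724 (100 uM final) as reference.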

[13] = biological target: Cytochrome P450 2C9 (Homo sapiens) (UniProt P11712); test: qHTS Assay for Inhibitors and Substrates of Cytochrome P450 2C9 (AID 883); settings: recombinant CYP2C9, luciferin-H luminescence, 60 min; series mostly up to 57.1 µM; note: potency is the fitted concentration of half-maximal effect; nearly all actives have a fitted effect of over 60% in size
Chain of Cytochrome P450 2C9 (Homo sapiens) (P11712 whole entry, looked up): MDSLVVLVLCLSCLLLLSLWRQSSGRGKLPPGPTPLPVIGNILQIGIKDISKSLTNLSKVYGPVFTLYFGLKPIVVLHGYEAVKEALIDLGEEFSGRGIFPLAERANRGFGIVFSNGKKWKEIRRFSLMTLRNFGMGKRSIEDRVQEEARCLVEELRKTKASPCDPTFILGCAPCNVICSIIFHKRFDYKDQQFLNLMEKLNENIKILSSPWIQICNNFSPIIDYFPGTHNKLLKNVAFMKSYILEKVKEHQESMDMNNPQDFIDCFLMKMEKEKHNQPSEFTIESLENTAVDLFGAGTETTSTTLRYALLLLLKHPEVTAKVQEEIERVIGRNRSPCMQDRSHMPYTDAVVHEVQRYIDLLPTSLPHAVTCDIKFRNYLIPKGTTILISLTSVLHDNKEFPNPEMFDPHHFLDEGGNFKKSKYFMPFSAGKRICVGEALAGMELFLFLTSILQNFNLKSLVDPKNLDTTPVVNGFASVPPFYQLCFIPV
How it was run: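 Turnover of Luciferin-H (100uM, KM) by 10nM human CYP2C9 was measured over 60 min at 37C with NADPH regeneration; inhibitors and some substrates reduce luminescence. Data normalized to sulphaphenazole 57uM.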

[14] = biological target: Cytochrome P450 3A4 (Homo sapiens) (UniProt P08684); test: qHTS Assay for Inhibitors and Substrates of Cytochrome P450 3A4 (AID 884); settings: recombinant CYP3A4, Luciferin-PPXE luminescence; series mostly up to 57.1 µM; note: potency is the fitted concentration of half-maximal effect; nearly all actives have a fitted effect of over 50% in size
Chain of Cytochrome P450 3A4 (Homo sapiens) (P08684 whole entry, looked up): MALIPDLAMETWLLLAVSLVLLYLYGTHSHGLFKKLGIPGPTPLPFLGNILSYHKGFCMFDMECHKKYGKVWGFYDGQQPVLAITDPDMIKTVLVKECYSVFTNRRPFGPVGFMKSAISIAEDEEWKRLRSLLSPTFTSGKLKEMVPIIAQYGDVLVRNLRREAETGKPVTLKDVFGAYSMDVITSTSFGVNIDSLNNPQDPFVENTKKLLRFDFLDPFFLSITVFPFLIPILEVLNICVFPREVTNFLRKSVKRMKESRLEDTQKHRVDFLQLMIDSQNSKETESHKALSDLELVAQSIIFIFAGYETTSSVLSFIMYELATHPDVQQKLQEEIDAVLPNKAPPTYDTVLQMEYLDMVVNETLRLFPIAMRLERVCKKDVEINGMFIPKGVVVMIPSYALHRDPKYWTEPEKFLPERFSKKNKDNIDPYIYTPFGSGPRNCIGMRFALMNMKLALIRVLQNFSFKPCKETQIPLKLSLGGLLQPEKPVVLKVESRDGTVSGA
How it was run: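 Luminescent readout of luciferin produced by CYP3A4 (20 nM) dealkylation of Luciferin-PPXE, 25 uM (its KM). NADPH-driven reaction ran 60 min at RT after 10 min compound preincubation; data scaled to 57 uM ketoconazole as 100% inhibition.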

[15] = biological target: Cytochrome P450 3A4 (Homo sapiens) (UniProt P08684); test: qHTS Assay for Activators of Cytochrome P450 3A4 (AID 885); settings: recombinant CYP3A4, Luciferin-PPXE luminescence, 60 min; series mostly up to 57.1 µM; note: nearly all actives have a fitted effect of over 65% in size
How it was run: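 Human CYP3A4 dealkylates Luciferin-PPXE to luciferin, which luciferase detection converts to light. Substrate was at its KM (25uM), buffer 200mM KPO4, reaction 60 min at RT.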

[16] = biological target: Cytochrome P450 2D6 (Homo sapiens) (UniProt P10635); test: qHTS Assay for Inhibitors and Substrates of Cytochrome P450 2D6 (AID 891); settings: recombinant CYP2D6, luciferin-ME EGE luminescence; series mostly up to 57.1 µM; note: potency is the fitted concentration of half-maximal effect; nearly all actives have a fitted effect of over 60% in size
Chain of Cytochrome P450 2D6 (Homo sapiens) (P10635 whole entry, looked up): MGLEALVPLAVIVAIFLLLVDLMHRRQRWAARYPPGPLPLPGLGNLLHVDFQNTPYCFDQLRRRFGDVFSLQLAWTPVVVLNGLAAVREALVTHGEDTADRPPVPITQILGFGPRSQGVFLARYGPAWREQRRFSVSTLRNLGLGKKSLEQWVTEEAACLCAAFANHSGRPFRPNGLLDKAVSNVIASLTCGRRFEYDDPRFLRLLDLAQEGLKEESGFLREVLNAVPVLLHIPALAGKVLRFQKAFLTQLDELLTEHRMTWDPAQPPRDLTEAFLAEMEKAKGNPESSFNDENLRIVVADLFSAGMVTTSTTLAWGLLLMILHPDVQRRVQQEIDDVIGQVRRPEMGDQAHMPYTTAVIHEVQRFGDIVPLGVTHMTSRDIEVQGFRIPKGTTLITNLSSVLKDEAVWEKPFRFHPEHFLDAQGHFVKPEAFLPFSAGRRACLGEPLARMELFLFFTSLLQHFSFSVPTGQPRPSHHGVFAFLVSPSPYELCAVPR
How it was run: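 Luminescent read-out of luciferin formed by 5 nM human CYP2D6 demethylating 30 uM Luciferin-ME EGE (Km level) over 60 min at room temperature after NADPH regeneration addition. Data normalized to full inhibition by 1.43 uM quinidine.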

CCCCC[C@H](O)/C=C/C1=C(CCCCCCC(=O)O)C(=O)CC1
inactive: activity change, negative = inhibition ([1]; at 17.2 µM (top of the series)) -2.06% | activity, negative = inhibition ([2]; at 17.2 µM (top of the series)) 0.776% | Potency [3] > 20.6 µM | activity change, negative = inhibition [4] 14% [at 6.83 µM] | activity change, negative = inhibition [5] -5.34% [at 3.88 µM]

CC(=O)[C@H]1[C@H](C#N)C[C@H]2[C@@H]3CC=C4C[C@@H](O)CC[C@]4(C)[C@H]3CC[C@@]21C
inactive: activity change, negative = inhibition ([1]; at 17.2 µM (top of the series)) 5.31% | activity change, negative = inhibition ([6]; at 17.2 µM (top of the series)) 9.39% | activity, negative = inhibition ([2]; at 17.2 µM (top of the series)) 2.76% | Potency [3] > 20.6 µM | Potency [4] | Potency [5]

CCCCNC(=O)[C@@H]1Cc2ccccc2N1C(=O)[C@H](N)CC
inactive: Potency [3] > 46 µM | Potency [8] > 46 µM | Potency [9] | Potency [10] | Potency [11] | Potency [4] | Potency [5]
active: Potency [7] 20 µM

CCC(=O)N[C@@H]1CCc2cccc(OC)c2C1
active: Potency [7] 12.6 µM
inactive: Potency [3] > 46 µM | Potency [8] > 46 µM | Potency [9] | Potency [12] | Potency [10] | Potency [11] | Potency [4] | Potency [5]

NS(=O)(=O)c1cccc2c1c([N+](=O)[O-])cc1[nH]c(=O)c(=O)[nH]c12
inactive: Potency [7] | Potency [3] > 46 µM | Potency [8] > 46 µM | Potency [9] | Potency [11] | Potency [4] | Potency [5]

C[C@@H](CCCCC(=O)Nc1ccc(C(F)(F)F)cc1)NCCc1cnc[nH]1
active: Potency [13] 7.94 µM | Potency [14] 5.01 µM | Potency [16] 5.01 µM
inactive: Potency [7] | Potency [3] > 46 µM | Potency [8] > 46 µM | Potency [9] | Potency [12] | Potency [15] | Potency [10] | Potency [11] | Potency [4] | Potency [5]

O[C@H](CCCN1CCN(c2ncc(F)cn2)CC1)c1ccc(F)cc1
inactive: Potency [3] > 46 µM | Potency [8] > 46 µM | Potency [9] | Potency [12] | Potency [10] | Potency [11] | Potency [4] | Potency [5]
active: Potency [7] 31.6 µM

OC[C@@H](O)COc1cccc2ccccc12
inactive: Potency [3] > 46 µM | Potency [8] > 46 µM | Potency [9] | Potency [12] | Potency [10] | Potency [11] | Potency [4] | Potency [5]
active: Potency [7] 0.631 µM

CCCCCCCC/C=C\CCCCCCCC(N)=O
inactive: Potency [3] > 46 µM | Potency [8] > 46 µM | Potency [9] | Potency [12] | Potency [11] | Potency [4] | Potency [5]
active: Potency [7] 6.31 µM

OCc1cc([C@@H](O)CNCCCCCCOCCCCc2ccccc2)ccc1O
inactive: activity change, negative = inhibition ([1]; at 38 µM (top of the series)) 9.46% | activity change, negative = inhibition ([6]; at 38 µM (top of the series)) -1.3% | activity, negative = inhibition ([2]; at 38 µM (top of the series)) -26.7% | Potency [3] > 46 µM | Potency [8] > 46 µM | Potency [9] | Potency [12] | Potency [11] | Potency [4] | Potency [5]

O=C(c1c(O)c2ccc(Cl)cc2[nH]c1=O)C1CC1
inactive: Potency [3] > 46 µM | Potency [8] > 46 µM | Potency [9] | Potency [12] | Potency [15] | Potency [10] | Potency [11] | Potency [4] | Potency [5]
active: Potency [7] 0.0794 µM

COc1ccc(CCCO[C@@H](Cn2ccnc2)c2ccc(OC)cc2)cc1
active: Potency [7] 0.0158 µM
inactive: Potency [3] > 46 µM | Potency [8] > 46 µM | Potency [9] | Potency [4] | Potency [5]
